Compound activity deposited in PubChem by National Center for Advancing Translational Sciences (NCATS).
Only some compounds are listed: those with a hit (about 0.27% of all), similar ones and a draw of the others.
Chronic BCR inh: qHTS Assay to Find Inhibitors of Chronic Active B-Cell Receptor Signaling; ABC-DLBCL IkBa-CBG/CBR reporter, luminescence ratio, 4 h; Potency, µM (titrated, usually from 46.1 µM), without a hit: at the highest dose activity change, negative = inhibition, most hits filed as inhibitors; actives 0.05% (n = 340,000); active = well fitted inhibition curve with a large enough effect in the signal ratio, with a control signal flat, not every such curve was filed as active; inconclusive = small, poorly fitted or top-dose-only effect, or effect the other way, or a change in a side signal; the % refers to the signal ratio;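 also: potency is read from the fitted curve at half-maximal effect; plate controls were basal doxycycline-induced cells for no effect and cells given 10 µM MG132 for full effect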
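TMD8 human ABC-DLBCL cells with doxycycline-inducible IκBα–green luciferase fusion and unfused red luciferase, in 0.5% FBS medium; compounds up to 46 uM, 4 h at 37C. Green/red luminescence ratio, filter-overlap corrected, fitted to concentration-response curves.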
B2AR arrestin: qHTS assay of beta-arrestin-biased ligands of beta2-adrenergic receptor | Beta-2 adrenergic receptor (Homo sapiens), P07550 | beta-arrestin recruitment to beta2AR, cell-based reporter | Potency, µM (highest dose often 46.1 µM), without a hit: top-dose activation, usual class: activators | actives 0.02% (n = 330,000);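 also: potency is read from the fitted curve at half-maximal effect; 0% = DMSO controls and full agonism = EC100 isoproterenol or metaproterenol; nearly all actives have a fitted effect of over 65% in size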
Tb PFK inh-1: qHTS Assay to Find Inhibitors of T. brucei phosphofructokinase | ATP-dependent 6-phosphofructokinase (Trypanosoma brucei brucei), O15648 | T. brucei PFK, ADP-Glo luminescence | Potency, µM (doses to about 57.5 µM), for inactives: at the top dose activity, negative = inhibition, hits mostly inhibitors | actives 0.17% (n = 330,000) | AID 485367, 2010;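 also: potency is read from the fitted curve at half-maximal effect; 0% = uninhibited 1x PFK enzyme wells and -100% = no-enzyme wells; nearly all actives have a fitted effect of over 60% in size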
Target sequence (O15648 whole entry, looked up): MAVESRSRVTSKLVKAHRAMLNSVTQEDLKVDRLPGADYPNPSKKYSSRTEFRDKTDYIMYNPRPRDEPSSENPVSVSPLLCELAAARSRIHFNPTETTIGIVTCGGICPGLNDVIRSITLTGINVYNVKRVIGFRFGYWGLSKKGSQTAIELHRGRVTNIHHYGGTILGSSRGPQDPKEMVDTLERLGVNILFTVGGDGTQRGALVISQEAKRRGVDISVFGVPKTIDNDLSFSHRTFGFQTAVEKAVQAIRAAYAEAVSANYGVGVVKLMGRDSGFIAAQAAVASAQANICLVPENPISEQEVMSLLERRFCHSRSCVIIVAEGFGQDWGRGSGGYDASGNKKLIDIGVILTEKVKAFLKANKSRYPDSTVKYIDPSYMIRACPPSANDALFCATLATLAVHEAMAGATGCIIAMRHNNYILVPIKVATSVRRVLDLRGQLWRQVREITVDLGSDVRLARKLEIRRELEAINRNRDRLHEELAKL
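Compounds were pin-transferred as a titration series up to 57 uM into substrate buffer (0.5 mM F6P, 0.1 mM ATP, pH 8.0), then 1.25 nM PFK was added and reactions ran 45 min before ADP-Glo detection.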
MBNL1-CUG inh: qHTS Assay for Inhibitors of MBNL1-poly(CUG) RNA binding; Potency, µM (doses to about 57.5 µM), for the others: at the top dose activity change, negative = inhibition, hits mostly inhibitors; TR-FRET MBNL1-His/biotin-(CUG)12 binding, 665/545 ratio; actives 0.036% (n = 280,000); AID 2675, 2010; Muscleblind-like protein 1 (Homo sapiens), Q9NR56; active = well fitted inhibition curve with a large enough effect in the signal ratio, with a control signal flat, not every such curve was filed as active; inconclusive = small, poorly fitted or top-dose-only effect, or effect the other way, or a change in a side signal; inactive = no such curve, though single readings can be large or run the other way; the % refers to the signal ratio; also: potency is read from the fitted curve at half-maximal effect; % is scaled to controls: 0 for no effect and ±100 for the full control effect
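TR-FRET between His-tagged MBNL1 and biotin-(CUG)12 RNA, detected with Tb anti-His antibody (0.055 ng/ul) and streptavidin-XL665 (5 nM), 60 min at room temperature. Compounds titrated 92 nM to 58 uM; 665/545 nm ratio normalized to buffer and complex controls.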
MBNL1 TRFRET: qHTS Assay for Inhibitors of MBNL1-poly(CUG) RNA binding: Initial hit validation from the primary screen. shares compounds with MBNL1-CUG inh. TR-FRET MBNL1-His / biotin-(CUG)12 binding, 60 min. Potency, µM (series often up to 57.6 µM), without a hit: top-dose activity change, negative = inhibition, hits mostly inhibitors. actives 50% (n = 140)
MBNL1 AlphaScrn: qHTS Assay for Inhibitors of MBNL1-poly(CUG) RNA binding: Initial hit validation in AlphaScreen assay for MBNL1-(CUG)12 binding. shares compounds with MBNL1-CUG inh. AlphaScreen MBNL1-His / biotin-(CUG)12 binding. Potency, µM (series often up to 57.7 µM), for inactives: at the top dose activity, negative = inhibition, most hits filed as inhibitors. actives 30% (n = 140). AID 493205, 2011
Menin-MLL HTRF: qHTS Assay for Inhibitors of MBNL1-poly(CUG) RNA binding: Counterscreen HTRF assay; shares compounds with MBNL1-CUG inh; His-Menin/biotin-MLL peptide TR-FRET counterscreen; AID 651843, 2012; actives 20% (n = 120); Potency, µM (doses to about 57.6 µM), inactives show top-dose activity, negative = inhibition, hits mostly inhibitors
TbPFK ATP: Tb PFK orthogonal confirmatory assay using ATP depletion (Kinase-Glo Plus) as an alternative measure of Tb PFK activity: Hit Validation. actives 47% (n = 1,100). Tb PFK enzyme, ATP depletion, Kinase-Glo Plus luminescence. Potency, µM (doses to about 57.5 µM), inactives show at the top dose inhibition. AID 504636, 2011. shares compounds with Tb PFK inh-1; calls by dose curve; also: potency is read from the fitted curve at half-maximal effect; nearly all actives have a fitted effect of over 60% in size
Tb PFK inh-2: Inhibitors of T. brucei phosphofructokinase: Hit Validation; shares compounds with Tb PFK inh-1; purified T. brucei PFK, ADP-Glo luminescence, 45 min; Potency, µM (series often up to 57.5 µM), for inactives: at the top dose activity change, negative = inhibition, hits mostly inhibitors; actives 41% (n = 1,100);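 also: potency is read from the fitted curve at half-maximal effect; plate controls were full PFK enzyme control for no effect and no enzyme control for full effect; nearly all actives have a fitted effect of over 60% in size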
Numbers without * were called inactive; ? = inconclusive; / = not tested or not shown; [ ] = remark or other dose. Unless noted, calls follow the shape of the dose curve; as a rule, active = well fitted curve in the direction sought with a large enough effect; inconclusive = small, poorly fitted or top-dose-only effect, or another doubt; inactive = no such curve, though single readings can be large; an effect the other way counts as inactive or inconclusive.

SMILES	Chronic BCR inh	B2AR arrestin	Tb PFK inh-1	MBNL1-CUG inh	TbPFK ATP	Tb PFK inh-2	others
O=S1(=O)CCN(Cc2cccc(C(F)(F)F)c2)CC1	2%	0%	-3%	-2%	/	/
COc1ccc(C(=O)COC(=O)c2ccccc2O)c(OC)c1	?	3%	6.7µM*	/	16%	-15%
O=c1cc2oc3cc(O)c(O)cc3c(-c3ccccc3O)c-2cc1O	?	0%	?	/	/	/
CCn1c(C)cc(/C=C2/NC(=O)N(Cc3ccccc3F)C2=O)c1C	?	0%	2%	41%	/	/
O=C(O)CCCNC(=O)c1ccc(NC(=O)Cc2ccc(Cl)cc2)cc1	6%	0%	?	-9%	?	?
O=C(O)CCC(=O)Nc1ccc(SSc2ccc(NC(=O)CCC(=O)O)cc2)cc1	0%	-1%	?	-3%	8.5µM*	17µM*
CCOC(=O)C1CCC(CN(Cc2cccc(Br)c2)S(=O)(=O)c2ccc(Cl)cc2)CC1 (stereo not given)	17%	/	/	/	/	/
O=C(NCC(c1ccco1)N1CCCC1)c1cc2cc(Cl)ccc2o1 (stereo not given)	?	-4%	-6%	/	/	/
CCOC(=O)[C@@H]1[C@H]2COc3ccc(Br)cc3[C@H]2N2C(=O)N(c3cccc(Cl)c3)C(=O)[C@]12C	5%	-1%	-2%	7%	/	/
CCOc1ccccc1NC(=O)COc1coc(CN2CCc3ccccc32)cc1=O	0%	0%	?	/	13%	-21%
CCc1nc2ccc(C(=O)NCc3ccc(SC)cc3)cc2nc1CC	20%	/	/	/	/	/
Cc1ccc(/C=C2/NC(=O)N(c3ccccc3)C2=O)o1	?	5%	?	?	?	?
CCN(CC)C(=S)Nc1ccc(Cl)c(Cl)c1	?	-1%	?	/	14%	-1%
CSc1ccc(C(c2c(C)[nH][nH]c2=O)c2c(C)[nH][nH]c2=O)cc1	?	1%	15µM*	?	?	?
Cc1ccccc1NC(=O)Nc1cc(S(N)(=O)=O)ccc1C	-12%	0%	1%	-4%	/	/
Cc1ccc([N+](=O)[O-])cc1NC(=O)Nc1ccc(S(N)(=O)=O)cc1	?	0%	12µM*	?	13µM*	27µM*
C/C1=C2N=C(/C=C3N=C(/C(C)=C4\[N-]C(C)(C5N=C1C(C)(CCC(=O)NCC(C)OP(=O)([O-])O[C@H]1C(O)C(n6cnc7cc(C)c(C)cc76)O[C@@H]1CO)C5CC(N)=O)C(C)(CC(N)=O)C4CCC(N)=O)C(C)(CC(N)=O)C\3CCC(N)=O)C(C)(C)C/2CCC(N)=O.[CH2-]C1OC(n2cnc3c(N)ncnc32)C(O)C1O.[Co] (stereo not given in full)	/	/	/	/	/	/	MBNL1 TRFRET=0.12µM*;MBNL1 AlphaScrn=5.2µM*
O=C(O)[C@@H](c1ccccc1)N1Cc2ccccc2C1=O	-1%	0%	?	40µM*	?	?	MBNL1 TRFRET=26µM*;MBNL1 AlphaScrn=21µM*;Menin-MLL HTRF=-3%
O=C(CCO)c1ccc(O)cc1	-14%	0%	?	25µM*	/	/	MBNL1 TRFRET=?;MBNL1 AlphaScrn=?;Menin-MLL HTRF=0%
O=c1c2cc(F)ccc2sn1-c1ccc(F)cc1	?	0%	7.6µM*	/	?	?
CNC(=S)N1CCN(c2ccc(Cl)c(Cl)c2)CC1	1%	0%	27µM*	4%	13µM*	27µM*
O=C(CN1CCN(S(=O)(=O)c2ccc(Cl)c(Cl)c2)CC1)N1CCCC1	?	-3%	-1%	/	/	/
C[C@@H]1NC(=O)[C@@H](N)CNC(=O)[C@H](C2CCNC(N)=N2)NC(=O)/C(=C/NC(N)=O)NC(=O)[C@H](CNC(=O)C[C@@H](N)CCCN)NC1=O (stereo not given in full)	/	/	/	/	/	/	Menin-MLL HTRF=-11%
O=C(NCc1ccco1)c1ccc2c(=O)n(Cc3ccco3)c(SCC(=O)N3CCCC3)nc2c1	?	0%	?	0%	?	?
Cc1c(N2C(=O)/C(=C/c3ccccc3)SC2=S)c(=O)n(-c2ccccc2)n1C	-15%	0%	-5%	?	/	/
SMILES	Chronic BCR inh	B2AR arrestin	Tb PFK inh-1	MBNL1-CUG inh	TbPFK ATP	Tb PFK inh-2	others
NCCCC(N)CC(=O)NC1CNC(=O)C(C2CC(O)N=C(N)N2)NC(=O)/C(=C/NC(N)=O)NC(=O)C(CO)NC(=O)C(CO)NC1=O (stereo not given)	/	/	/	/	/	/	MBNL1 TRFRET=?;MBNL1 AlphaScrn=?
COc1ccc(NC(=O)CSc2nc(N)cc(N)n2)cc1S(=O)(=O)N1CCCCC1	-4%	4%	-8%	/	/	/
FCCN(CCF)c1cccc(Cl)c1	3%	-1%	19µM*	-9%	8.5µM*	24µM*
O=C(C1CCN(S(=O)(=O)c2cccnc2)CC1)N1CCN(c2cccc(Cl)c2)CC1	-9%	0%	21µM*	14%	?	-28%
O=C(COC(=O)c1cccc(S(=O)(=O)N2CCc3ccccc3C2)c1)NCc1ccco1	1%	0%	11µM*	-8%	11%	?
O=C1c2ccccc2C(=O)N1/N=C/c1ccc(O)c(O)c1O	?	-1%	19µM*	?	11µM*	27µM*
c1ccc(CN2C3=NCCCN3c3ccccc32)cc1	11%	0%	-5%	-9%	/	/
Oc1ccc(C2CNCCc3c2cc(O)c(O)c3Cl)cc1 (stereo not given)	-9%	0%	0%	/	/	/
